For 17 molecules, inhibition results are on record in PubChem BioAssay.

Broadly, the inhibition is the change of the read-out against control, counted positive when it falls.

In assay [1] the target is Nuclear receptor coactivator 3 (Homo sapiens) (UniProt Q9Y6Q9). As to the kind of experiment: SRC3 coactivator transcriptional activity inhibitors, confirmation, cell-based, luminescence, quadruplicate (AID 588792;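 active means mean inhibition over 43.08%, the solvent-only control mean plus 3 SD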;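 further: 0% = DMSO treated cells and 100% = gossypol at 36 µM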). The settings on record: HEK293 GAL4-SRC3 luciferase reporter, at 3.6 µM, active compounds read high. (In general: Reporter assays use an easily measured gene product as a stand-in for the process of interest.)

In assay [2] the test system is transactivating tegument protein VP16 (Human herpesvirus 1), Gal4-VP16 luciferase reporter. As to the kind of experiment: VP16 transactivation inhibitors, counter-screen for SRC3 inhibitor project, cell-based, luminescence, high throughput (AID 588794; in the data active means inhibition above about 30%). To be noted: mammalian cells, VP16-driven luciferase reporter luminescence; at 3.6 µM; active compounds read high. A general note: Counterscreens check selectivity or assay interference.

Assay [3] can be described thus: StAR promoter reporter inhibitors, counter-screen for LRH-1 inverse agonist project, cell-based, luminescence, high throughput (AID 651611; in the data active means inhibition above about 28%). The settings on record: StAR promoter luciferase reporter counterscreen, at 3.6 µM, active compounds read high.
For assay [4], the target named is Nuclear receptor subfamily 5 group A member 2 (Homo sapiens) (UniProt O00482). As to the kind of experiment: LRH-1 (NR5A2) inverse agonists, retest, confirmation, cell-based, luminescence (AID 651613; in the data active means inhibition above about 42%;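 further: HEK293T cells co-transfected with LRH-1 and StAR promoter luciferase reporter; 0% = vehicle wells and 100% = parental cells lacking receptor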). The settings on record: cell-based LRH-1 luciferase reporter, inverse agonism; at 3.6 µM; active compounds read high.
The target in assay [5] is Steroidogenic factor 1 (Homo sapiens) (UniProt Q13285). As to the kind of experiment: SF1 (NR5A1) inverse agonists, counter-screen for LRH-1 inverse agonist project, cell-based, luminescence, high throughput (AID 651614; in the data active means inhibition above about 44%;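 further: cells cotransfected with StAR promoter reporter and SF1 expression vector; 0% = vehicle on cells with receptor and 100% = vehicle on cells lacking receptor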). To be noted: cell-based SF1 luciferase reporter, at 3.6 µM, active compounds read high.
Assay [6] is described as follows: VP16 transactivation reporter inhibitors, counter-screen for LRH-1 inverse agonist project, cell-based, luminescence, high throughput (AID 651615). The settings on record: Gal4-VP16 luciferase reporter cells, at 3.6 µM, active compounds read high.

“And” between values parts separate entries of the source, which are not always exact repeats. Identical values can stand only once. A number with no mark means an inactive call. The source made the active and inactive calls. Unless noted, no stated cut-off is given here; in the data, active means inhibition above about 33%; inactive means the rest.

Nuclear receptor subfamily 5 group A member 2 (Homo sapiens), sequence (O00482 whole entry, looked up): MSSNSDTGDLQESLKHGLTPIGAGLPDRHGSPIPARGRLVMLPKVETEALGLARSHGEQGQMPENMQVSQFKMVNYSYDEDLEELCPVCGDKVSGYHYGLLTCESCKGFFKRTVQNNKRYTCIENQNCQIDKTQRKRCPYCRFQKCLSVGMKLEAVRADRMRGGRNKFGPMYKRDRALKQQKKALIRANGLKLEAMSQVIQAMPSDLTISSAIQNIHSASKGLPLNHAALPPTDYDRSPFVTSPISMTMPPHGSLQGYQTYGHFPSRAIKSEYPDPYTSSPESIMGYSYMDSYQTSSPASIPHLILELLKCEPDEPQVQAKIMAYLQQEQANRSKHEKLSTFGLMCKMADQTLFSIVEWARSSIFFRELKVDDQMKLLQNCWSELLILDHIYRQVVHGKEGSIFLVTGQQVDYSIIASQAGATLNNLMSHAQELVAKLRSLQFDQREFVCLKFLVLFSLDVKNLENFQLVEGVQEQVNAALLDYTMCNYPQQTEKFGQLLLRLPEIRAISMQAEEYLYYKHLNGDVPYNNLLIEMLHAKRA
Steroidogenic factor 1 (Homo sapiens), sequence (Q13285 whole entry, looked up, the tested form may be a part): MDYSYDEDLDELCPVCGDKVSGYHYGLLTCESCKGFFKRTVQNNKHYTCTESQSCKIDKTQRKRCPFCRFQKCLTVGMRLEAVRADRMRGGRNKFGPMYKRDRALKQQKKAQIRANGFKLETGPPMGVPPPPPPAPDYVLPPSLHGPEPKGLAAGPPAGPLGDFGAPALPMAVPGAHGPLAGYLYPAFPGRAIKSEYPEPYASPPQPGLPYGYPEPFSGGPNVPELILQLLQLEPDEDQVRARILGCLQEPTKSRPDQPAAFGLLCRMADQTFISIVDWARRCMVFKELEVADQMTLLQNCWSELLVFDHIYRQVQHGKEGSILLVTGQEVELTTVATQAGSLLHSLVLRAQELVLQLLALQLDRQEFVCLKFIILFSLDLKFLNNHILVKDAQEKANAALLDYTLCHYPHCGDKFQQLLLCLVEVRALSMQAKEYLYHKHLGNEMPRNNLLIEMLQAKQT
Nuclear receptor coactivator 3 (Homo sapiens), sequence (Q9Y6Q9 whole entry, looked up, the tested form may be a part): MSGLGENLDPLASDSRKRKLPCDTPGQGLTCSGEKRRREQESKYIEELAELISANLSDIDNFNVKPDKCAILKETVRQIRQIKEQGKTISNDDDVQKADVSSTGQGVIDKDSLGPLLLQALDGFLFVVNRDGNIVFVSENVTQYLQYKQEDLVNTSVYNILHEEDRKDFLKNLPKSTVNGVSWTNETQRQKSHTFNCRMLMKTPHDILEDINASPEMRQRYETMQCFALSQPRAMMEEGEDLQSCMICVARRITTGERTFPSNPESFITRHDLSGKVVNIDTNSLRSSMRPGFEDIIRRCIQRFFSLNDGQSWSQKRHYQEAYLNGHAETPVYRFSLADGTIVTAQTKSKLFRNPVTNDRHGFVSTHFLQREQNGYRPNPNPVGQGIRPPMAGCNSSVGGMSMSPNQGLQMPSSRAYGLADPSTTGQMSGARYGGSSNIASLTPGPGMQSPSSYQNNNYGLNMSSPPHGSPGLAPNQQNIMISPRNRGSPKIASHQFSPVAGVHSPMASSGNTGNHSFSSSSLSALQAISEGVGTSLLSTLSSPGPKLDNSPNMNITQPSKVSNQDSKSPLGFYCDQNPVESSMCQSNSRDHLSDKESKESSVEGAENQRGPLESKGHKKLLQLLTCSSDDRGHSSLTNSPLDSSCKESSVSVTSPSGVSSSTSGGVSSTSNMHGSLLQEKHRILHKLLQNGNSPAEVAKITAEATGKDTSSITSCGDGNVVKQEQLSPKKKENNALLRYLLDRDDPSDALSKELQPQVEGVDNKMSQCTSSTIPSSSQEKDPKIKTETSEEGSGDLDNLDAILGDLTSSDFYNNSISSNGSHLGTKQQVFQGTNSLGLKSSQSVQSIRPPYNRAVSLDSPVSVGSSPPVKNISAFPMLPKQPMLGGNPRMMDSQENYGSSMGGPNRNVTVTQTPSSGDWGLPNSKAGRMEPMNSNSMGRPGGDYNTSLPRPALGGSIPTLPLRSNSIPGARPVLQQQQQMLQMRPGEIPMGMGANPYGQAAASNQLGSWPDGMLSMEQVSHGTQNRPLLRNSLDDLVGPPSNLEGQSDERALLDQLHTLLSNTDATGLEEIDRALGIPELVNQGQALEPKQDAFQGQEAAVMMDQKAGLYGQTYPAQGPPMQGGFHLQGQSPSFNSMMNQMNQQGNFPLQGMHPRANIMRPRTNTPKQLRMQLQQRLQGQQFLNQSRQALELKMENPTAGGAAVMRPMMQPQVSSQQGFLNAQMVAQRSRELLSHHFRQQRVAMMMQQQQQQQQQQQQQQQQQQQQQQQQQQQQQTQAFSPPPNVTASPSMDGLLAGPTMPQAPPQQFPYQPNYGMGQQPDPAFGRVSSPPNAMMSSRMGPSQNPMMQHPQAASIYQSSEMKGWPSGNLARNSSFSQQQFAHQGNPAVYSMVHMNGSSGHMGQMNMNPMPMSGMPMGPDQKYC

For `O=C(Nc1ccccc1)Nc1cc(OCC(F)(F)F)cc(OCC(F)(F)F)c1`, the inhibition in assay [1] is 21.7%; in assay [2] it was 20.5%; in assay [3] it was 22.9%; in assay [4] it was 71.3% (active); in assay [5], 54.7% (active); in assay [6], 54.3% (active).
Turning to `Cc1nnsc1S(=O)c1ccc(Cl)c(Cl)c1` (configuration not stated), the inhibition in assay [1] is 34.3%; in assay [2], 9.36%; in assay [3], 25.5%; in assay [4], 64.4% (active); in assay [5], 66.4% (active); in assay [6] it was 20.8%.
For the molecule `C#CC(=O)N(c1ccc(OC)c(OC)c1)C(C(=O)NC1CCCC1)c1cccs1` (configuration not stated), the inhibition in assay [1] is 25.2%; in assay [2], -2.4%; in assay [3] it was 17.7%; in assay [4], 57.3% (active); in assay [5] it was 35.4%; in assay [6] it was 10.9%.
As to `Cc1ccnc(NC(=O)CCCOc2cc(=O)n(C)c3ccccc23)c1`, the inhibition in assay [1] is 3.13% and 25%; in assay [2], -1.88% and -14.4%; in assay [3], 61% (active) and 59.3% (active); in assay [4] it was 91.4% (active) and 81.7% (active); in assay [5] it was 67.8% (active) and 59.8% (active); in assay [6] it was 23.5% and 8.09%.
Take `COc1ccc(-c2cn(-c3ccccc3)c3[n+]2CCS3)cc1`: the inhibition in assay [1] is 15.7%; in assay [2], 35.4% (active); in assay [3], 18.2%; in assay [4], 61.1% (active); in assay [5], 60.6% (active); in assay [6], 45.1% (active).
In the case of `COc1cccc(CNc2nc3cc(-c4cnn(Cc5ccccc5)c4)sc3c(=O)n2C)c1`, the inhibition in assay [1] was 6.76%; in assay [2], 30.1% (active); in assay [3] it was 32.4% (active); in assay [4], 47.3% (active); in assay [5] it was 52% (active); in assay [6], 46.9% (active).
In the case of `C[C@H]1CCC/C=C/[C@@H]2C[C@H](O)C[C@H]2[C@H](O)[C@H](S(=O)c2ccc(O)cc2)CC(=O)O1` (some centres not stated), the inhibition in assay [1] is 71.7% (active); in assay [2] it was 77.6% (active); in assay [3], 77.7% (active); in assay [4] it was 84.4% (active); in assay [5], 76.6% (active); in assay [6], 77.6% (active).
For `c1ccc(CNc2nc(-c3ccccn3)nc3ccccc23)cc1`, the inhibition is 21.8% in assay [1]; 29.9% (active) in assay [2]; 68.7% (active) in assay [3]; 76.8% (active) in assay [4]; 84.3% (active) in assay [5]; 66.5% (active) in assay [6].
Take `COc1ccc(OC)c(NC(=O)c2nnn(Cc3ccccc3C)c2N)c1`: the inhibition in assay [1] was 4.83%; in assay [2], 29.9% (active); in assay [3], 20.2%; in assay [4], 44.5% (active); in assay [5], 52.9% (active); in assay [6], 57.3% (active).
On to `Cc1ccc(NC(=O)c2cc(Cl)ccc2[N+](=O)[O-])cc1C`, for which the inhibition in assay [1] was 27.3%; in assay [2], 18.5%; in assay [3] it was 16.6%; in assay [4] it was 36.5%; in assay [5] it was 34.6%; in assay [6], 19.6%.
On to `Cc1cc(C)cc(NC(=O)c2ccc([N+](=O)[O-])o2)c1`, for which the inhibition was 22.4% in assay [1]; 2.31% in assay [2]; 53% (active) in assay [3]; 76.3% (active) in assay [4]; 74.7% (active) in assay [5]; 20% in assay [6].
On to `COc1ccc2c(c1OC)C(=O)N1c3ccccc3C(=O)N(c3ccccc3F)C21` (configuration not stated), for which the inhibition is 17.7% in assay [1]; 10.7% in assay [2]; 53.5% (active) in assay [3]; 48.5% (active) in assay [4]; 54.1% (active) in assay [5]; 16.9% in assay [6].
With `CCC(C)(C)c1ccc(OCCCC[n+]2ccccc2)c(C(C)(C)CC)c1`, the inhibition was 26.1% in assay [1]; 37.4% (active) in assay [2]; 16.3% in assay [3]; 64% (active) in assay [4]; 55.6% (active) in assay [5]; 60.8% (active) in assay [6].
`COc1ccc(-c2n(CC(=O)OC3CC(C)CCC3C(C)C)c3ccccc3[n+]2C)cc1` (configuration not stated): the inhibition in assay [1] was 57.5% (active); in assay [2], 61.3% (active); in assay [3], 59.1% (active); in assay [4], 110% (active); in assay [5] it was 79.5% (active); in assay [6], 92.9% (active).
For `CCC(C)Nc1nc(-c2ccccn2)nc2ccccc12` (configuration not stated), the inhibition in assay [1] is 3.88%; in assay [2], 11.9%; in assay [3] it was 45.6% (active); in assay [4], 67.2% (active); in assay [5] it was 78.3% (active); in assay [6] it was 42.9% (active).
For the molecule `Cc1sc(NC(=O)c2ccco2)c(C(c2cccnc2)N2CCN(c3ccc(F)cc3)CC2)c1C` (configuration not stated), the inhibition was 19.5% in assay [1]; 31.9% (active) in assay [2]; 24.4% in assay [3]; 61.9% (active) in assay [4]; 60.2% (active) in assay [5]; 53.9% (active) in assay [6].
Consider `CCCC(=O)NC(c1ccc(N(C)C)cc1)c1ccc2cccnc2c1O` (configuration not stated), for which the inhibition is 78.2% (active) in assay [1]; 77% (active) in assay [2]; 91.9% (active) in assay [3]; 104% (active) in assay [4]; 91.3% (active) in assay [5]; 89.2% (active) in assay [6].
